Most compounds without a hit are left out; they make up all but 22% or so of the library.
F-actin modifier – modifiers of cytoskeleton assembly; AID 836; hit rate 0.18% among 91,000; HUVEC TNFa F-actin phalloidin imaging, high content; inhibition, % at 2 µM;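 active means inhibition above the batch mean plus 3 SD and confirmed as a hit by visual image inspection, cut at about 30% in these data, passing the limit was not always enough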
CYP2C9 inh – blocks human cytochrome P450 2C9; P11712; CYP2C9 Supersomes, luciferin-H conversion, luminescence; inhibition, % at 5 µM; hit rate 20% among 96,000;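 active means blocking of liver enzyme CYP2C9 beyond about 50% at 5 µM, limit read from the data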
Target sequence (P11712 whole entry, looked up): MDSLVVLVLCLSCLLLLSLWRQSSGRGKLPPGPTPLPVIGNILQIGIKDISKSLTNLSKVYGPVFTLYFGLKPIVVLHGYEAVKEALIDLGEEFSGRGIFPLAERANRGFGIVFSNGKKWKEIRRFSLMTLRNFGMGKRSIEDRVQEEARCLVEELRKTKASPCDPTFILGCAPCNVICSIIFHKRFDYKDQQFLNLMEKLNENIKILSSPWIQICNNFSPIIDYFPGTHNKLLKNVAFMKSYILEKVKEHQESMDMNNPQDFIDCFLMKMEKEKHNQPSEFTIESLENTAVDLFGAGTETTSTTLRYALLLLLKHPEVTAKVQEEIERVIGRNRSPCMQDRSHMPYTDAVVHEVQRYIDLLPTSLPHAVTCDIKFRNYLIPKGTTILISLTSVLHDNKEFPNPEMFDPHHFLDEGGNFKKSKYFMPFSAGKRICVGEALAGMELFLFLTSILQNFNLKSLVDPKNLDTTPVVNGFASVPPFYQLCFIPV
CYP2C19 inh – inhibitors of human CYP2C19. inhibition, % at 5 µM. AID 778. hit rate 21% among 96,000. CYP2C19 Supersomes, luciferin-H EGE luminescence, 30 min;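 active means CYP2C19 inhibition above a set limit at 5 µM in the primary screen, cut at about 50% in these data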;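 further: plate controls were negative control wells for no effect and 2.5 mM tranylcypromine positive control for full effect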
E-sel TNF inh – TNF alpha driven E-selectin expression inhibition; HUVEC TNFa-induced E-selectin immunofluorescence, high content; inhibition, % at 2 µM; hit rate 0.71% among 120,000; AID 1246;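 active means inhibition above the batch mean plus 3 SD, and confirmed as a hit on visual image review, cut at about 43% in these data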;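 further: 0% = TNF-stimulated DMSO wells and 100% = unstimulated control wells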
CYP2C19 activ – cytochrome P450 2C19 (human) activation | recombinant CYP2C19, luciferin-H EGE luminescence; stronger effect = higher value; 0 = fully inhibited enzyme, 1 = untreated enzyme | activation factor at 5 µM | 96,000 tested, under 10 active;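 active means activation factor of at least 2 at 5 µM in the primary screen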;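 further: 0 = wells with 2.5 mM tranylcypromine and 1 = vehicle-only wells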
CYP2C9 act – activators of human CYP2C9; recombinant CYP2C9, luciferin-H conversion, luminescence; stronger effect = higher value; factor 1 = untreated enzyme, 0 = blocked; activation factor at 5 µM; hit rate 1.4% among 96,000; P11712;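 active means activation factor of 2 or more for CYP2C9 at a 5 µM dose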;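 further: 0 = sulfaphenazole-blocked wells and 1 = vehicle-only wells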
An asterisk follows results filed as active; x = no result given.

SMILES	F-actin modifier	CYP2C9 inh	CYP2C19 inh	E-sel TNF inh	CYP2C19 activ	CYP2C9 act
Cn1cnc(S(=O)(=O)N2CCc3ccccc32)c1	x	-25	-4	x	1	1.3
CCC(=O)OCc1cc2cccc(C)c2[nH]c1=O	9	5	53*	-11	0.5	1
COc1ccc(S(=O)(=O)N2CCC(C(=O)NCc3ccco3)CC2)cc1	6	-82	-8	-4	1.1	1.8
Cc1cc(Nc2nnnn2-c2ccccc2)n(-c2ccc(Cl)cc2)n1	12	32	65*	4	0.3	0.7
COc1ccc(Cl)cc1CSc1n[nH]c(C)n1	12	15	88*	10	0.1	0.8
Cc1cc(C)cc(OCCCOc2cccc3cccnc23)c1	18	-42	87*	-13	0.1	1.4
Cc1ccc(C(C(=O)NCc2ccco2)N(Cc2ccco2)C(=O)CNC(=O)c2ccco2)cc1 (stereo not given)	-24	36	57*	-26	0.4	0.6
Cc1ccccc1Cn1nc(C)c(NC(=O)C2(C)CC2(Cl)Cl)c1C (stereo not given)	x	x	x	-10	x	x
CSc1ncc(CN2CCCC(C(=O)c3ccc(C(C)(C)C)cc3)C2)cn1 (stereo not given)	x	x	x	-28	x	x
CCc1ccc(Nc2nc(N)nc(CSc3nnnn3-c3ccccc3)n2)cc1	-4	12	10	13	0.9	0.9
CCN1CCN(C(=O)c2sc3nc(C)nc(N4CCC(C)CC4)c3c2C)CC1	x	16	20	-3	0.8	0.8
CSc1nc(N2CCCC2)c2c(c1C#N)CC(C)(C)OC2	-13	29	19	-10	0.8	0.7
O=C(Nc1ccc(Cl)cc1)N1CCCC1	14	3	18	-2	0.8	1
Cc1noc(C)c1COC(=O)C1CC(O)CN1S(=O)(=O)c1ccc(Cl)cc1 (stereo not given)	5	26	71*	x	0.3	0.7
CN(C)S(=O)(=O)c1ccc(/C(O)=C2/C(=O)C(=O)N(Cc3cccnc3)C2c2ccncc2)cc1 (stereo not given)	-11	38	23	x	0.8	0.6
CCc1nnc(NC(=O)Cn2nc(-c3ccccc3OC)ccc2=O)s1	16	63*	-16	12	1.2	0.4
CCOc1cccc(C(=O)NC2CCCCC2)c1	-27	-30	68*	13	0.3	1.3
O=C(O)c1ccc(OCCn2ccnc2)cc1	-1	-6	-20	x	1.2	1.1
Cc1onc(-c2ccccc2Cl)c1C(=O)NCc1ccc(S(N)(=O)=O)cc1	-3	45	12	-12	0.9	0.6
COC(=O)C1C2CCC(C2)C1C(=O)OCC(=O)c1ccc(C)cc1 (stereo not given)	-3	10	20	7	0.8	0.9
CCn1c(=O)c(C(=O)CN2CCc3ccccc32)c(N)n(Cc2ccccc2)c1=O	x	x	x	-9	x	x
CCOC(=O)c1c(NC(=O)Cc2cccs2)sc(C(=O)NC2CCCC2)c1C	-19	29	9	9	0.9	0.7
Cc1cc(C(=O)NC2CCCc3ccccc32)no1 (stereo not given)	x	13	41	x	0.6	0.9
Cc1ccc2ccccc2c1Cn1c(-n2ccnc2)nc2c1c(=O)n(C)c(=O)n2C	35	47	58*	10	0.4	0.5
O=C(Cn1cnc2c(nnn2-c2ccccc2)c1=O)NCc1ccco1	15	-83	-6	x	1.1	1.8
SMILES	F-actin modifier	CYP2C9 inh	CYP2C19 inh	E-sel TNF inh	CYP2C19 activ	CYP2C9 act
Cc1cc(C(F)(F)F)nc(SCC(=O)Nc2cc(C)on2)n1	-19	0	52*	0	0.5	1
O=C1Nc2ccccc2/C1=C\c1cccn1-c1ccc(OC(F)(F)F)cc1	23	87*	11	-5	0.9	0.1
O=C(Cn1c(=O)oc2cc(S(=O)(=O)N3CCCCC3)ccc21)N1CCc2ccccc2C1	-12	12	-3	x	1	0.9
CC(Oc1ccccc1)C(=O)N1CCCc2ccccc21 (stereo not given)	-7	56*	91*	-26	0.1	0.4
O=C(NCCN1C(=O)C2C3C=CC(C3)C2C1=O)Nc1ccccc1O (stereo not given)	-8	17	77*	-8	0.2	0.8
CCC(C(=O)N1CCc2cc(OC)c(OC)cc2C1)c1ccccc1 (stereo not given)	30	73*	73*	100*	0.3	0.3
N#CC1=C(N)C(C#N)(C#N)C2(C(=O)Nc3ccccc32)C2CCCC=C12 (stereo not given)	x	55*	35	-53	0.6	0.4
CCOC(=O)N1CCC(n2c(SCC(=O)NCc3ccco3)nc3ccsc3c2=O)CC1	13	63*	22	5	0.8	0.4
Cc1cc(C(=O)CN2C(=O)NC3(CCCc4ccccc43)C2=O)c(C)n1Cc1cccs1 (stereo not given)	0	44	1	-25	1	0.6
Cc1ccc(N2C(=O)CC(Nc3ccccc3)C2=O)cc1 (stereo not given)	-6	9	53*	-23	0.5	0.9
CCCCNC(=O)CSc1nnc(Cc2ccccc2)n1CC	7	x	x	14	x	x
CCn1c(SCC(=O)Nc2nccs2)nnc1-c1ccccc1	8	52*	92*	-1	0.1	0.5
CCOC(=O)c1ccc(NC(=O)CSc2nnc(C3CCCCC3)n2C)cc1	-11	x	x	2	x	x
CCOCc1cc(C)[nH]c(=O)c1C#N	-7	4	5	-2	1	1
Cc1cc(C)c2sc(N(CCCN(C)C)C(=O)COc3ccc(Cl)cc3)nc2c1	x	x	x	23	x	x
O=C(NC1(C(F)(F)F)N=C2SCCN2C1=O)C1CCCCC1 (stereo not given)	-6	-2	-1	-9	1	1
CCCNC(=O)COC(=O)c1[nH]c(C)c(C(=O)OCC)c1C	8	64*	44	7	0.6	0.4
OCCN=C1CCCc2c1[nH]c1ccc(Br)cc21	-8	19	16	x	0.8	0.8
c1ccc(-c2ccccc2-n2cnnn2)cc1	x	18	43	9	0.6	0.8
O=C1N/C(=N/N=C/c2ccccc2)SC1(c1ccccc1)c1ccccc1	-15	94*	20	x	0.8	0.1
CC(C)(C)NC(=O)CSc1nc(O)cc(=O)n1-c1ccccc1F	-8	30	20	-33	0.8	0.7
Cc1nnc2sc(-c3cccc(NC(=O)c4ccc(-c5cccc(Cl)c5)o4)c3)nn12	8	x	x	19	x	x
COc1cc(C(=O)Nc2ccc(N(C)C)cc2)cc(OC)c1OC	40	27	70*	x	0.3	0.7
CCOc1ccc(-c2cc(NC(=O)Cn3ncc4c3-c3ccccc3OC4)on2)cc1OCC	x	-14	65*	x	0.3	1.1
COc1ccc(S(=O)(=O)N2CCN(c3ccc4nnc(-c5ccc(F)cc5)n4n3)CC2)cc1	-12	97*	90*	10	0.1	0
CCCC(C(=O)NC(C)(C)C)N(C(=O)c1snc(C(N)=O)c1N)c1ccc2c(c1)OCCO2 (stereo not given)	x	x	x	-3	x	x
CNc1nc(NC)nc(-n2c(C(F)(F)F)nc3ccccc32)n1	-4	64*	38	-31	0.6	0.4

From PubChem
